# Test results as given in PubChem BioAssay (NCI).
# Compounds without any hit were thinned out: in the full panel of roughly 83,000, 20% have a hit.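 48-hour exposure, single concentration, 96-well plates; percent growth endpoint where 0 means no net growth. Active: below 10.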 A number with no mark means an inactive call. Calls of active or inactive are those of the source.
# Test system: TK-10 renal
# Assay: NCI-60 one-dose screen, 48 h (100 = growth as untreated, 0 = no growth, -100 = all killed)
# Conditions: 10 µM unless noted
row,SMILES,growth
1,COCCn1cc(-c2csc(-c3c[nH]c4ccccc34)n2)c2cccnc21,34.9%
2,CCN(CC)c1ccc(-c2cc(-c3cc(OC)c(OC)c(OC)c3)nc(N3CCC(O)CC3)c2C#N)cc1,3.06% (active)
3,CN1C(=O)/C(=C/c2ccc(C(=O)Nc3ncc(Cc4cccc(C(F)(F)F)c4)s3)cc2)SC1=S,47.5%
4,Nc1ncnc2c1N=C(c1ccc(Cl)cc1)CC(c1cccc(Nc3ccnc4cc(Cl)ccc34)c1)N2 (centres undefined),117%
5,COCCn1cc(-c2nc(-c3cc4cccnc4n3C)cs2)c2ccccc21,44.2%
6,COC(=O)[C@]1(C)CCC[C@]2(C)[C@H]3C[C@@H]4[C@H]5[C@@H]6CC/C(=N\OCC/C(N)=N/O)[C@H]5[C@@]3(CC[C@H]21)CC4(C(C)C)O6,84.9%
7,Cc1cccc(-c2nc(C(C)C)sc2-c2ccnc(NCCCNS(=O)(=O)c3ccc(Cl)cc3)c2)c1,80.1%
8,O=C(/C=C/C12c3ccccc3C(c3ccccc31)C1C(=O)NC(=O)C12)c1ccc(Cl)cc1Cl (centres undefined),22.4%
9,CC(C)(C)CC(C)(C)Nc1c(-c2c(O)c3ccccc3oc2=O)nc2sc3ccccc3n12,32.3%
10,CN(C)CCC(CCN(C)C)(C(=O)O)c1ccccc1,106%
11,Cn1c(=O)[nH]c(=O)c2nc3c(nc21)-c1ccccc1C3=O,102%
12,C=C(c1ccc(C(=O)O)c(F)c1)c1cc2c(cc1C)C(C)(C)CCC2(C)C,102%
13,C=C1C(=O)O[C@H]2[C@H]1CC/C(COC(=O)C(=O)c1c[nH]c3ccc(Cl)cc13)=C\CC[C@@]1(C)O[C@@H]21,-96.4% (active)
14,N#Cc1c(-c2ccc(Br)cc2)nc2c(N=Nc3ccc(S(N)(=O)=O)cc3)c(N)nn2c1N,73.2%
15,CCN(CC)CCN1C(=O)c2c(c3c4ccccc4[nH]c3c3ccc4ccccc4c23)C1=O,-86.2% (active)
16,O=C(/C=C/c1ccccc1)N(C1CCCCC1)C1CCCCC1,112%
17,CC1(C)CC[C@]2(CO)CC[C@]3(C)[C@](O)([C@H](O)C[C@@H]4[C@@]5(C)CCCNC(C)(C)[C@@H]5CC[C@]43C)[C@@H]2C1,103%

row,SMILES,growth
1,Nc1nc(N(Cc2ccccc2)c2ccccc2)c2cn[nH]c2n1,92.2%
2,CN1CC(c2ccc(Br)cc2)C(C(=O)c2ccc(Br)cc2)C12C(=O)Nc1ccccc12 (centres undefined),92.1%
3,Nc1nc(C(=O)N/N=C/c2ccc(F)cc2)nn1-c1ccc(S(N)(=O)=O)cc1,99.4%
4,COc1ccc(-c2nc(SCC(=O)Nc3nc4ccc(C)cc4s3)[nH]c(=O)c2C#N)cc1OC,164%
5,CNC(=O)NCC1OC(n2cnc3c(NC(=O)Nc4ccccc4)ncnc32)C2OC(=O)CC12 (centres undefined),99.3%
6,COc1ccc(NC(=O)c2ccc(Nc3ncnc4c3cnn4-c3cccc(F)c3)cc2)cc1,103%
7,CC(C)NS(=O)(=O)/N=C1\NC(=O)NC1=C(Cl)Cl,116%
8,Cc1ccc2cnc(N)c(C#Cc3cc(C(=O)Nc4ccc(CN5CCN(C)CC5)c(C(F)(F)F)c4)cnc3C)c2c1,39.7%
9,Cc1nn(-c2ccc([N+](=O)[O-])cc2)c2ncnc(N/N=C/c3ccccc3O)c12,35.5%
10,CC(C)(C)OC(=O)CN1CCc2c(sc3ncnc(N4CCN(c5ccc(F)cc5)CC4)c23)C1,100%
11,COC(=O)[C@@]1(C)CC[C@]2(C)CC[C@]3(C)C4=CC=C5C(=CC(=O)C(O)=C5C)[C@]4(C)[C@@H](O)C[C@@]3(C)[C@@H]2C1,18.4%
12,Cc1cc(Cl)nc(N2CCN(CCNc3ccnc4cc(Cl)ccc34)CC2)n1,48.2%
13,Cc1ccc(C)c2c1sc1nc(N3CCOCC3)c(C#N)c(=O)n12,154%
14,COc1ccc2c(c1)CC[C@@H]1[C@@H]2CC[C@]2(C)c3c(cc(C#N)c4c3sc3ccccc34)C[C@@H]12,107%
15,C=C1C(=O)O[C@H]2[C@H]1CC/C(COC(=O)NCc1ccc(Cn3c(=O)sn(-c4ccc(I)cc4)c3=O)cc1)=C\CC[C@@]1(C)O[C@@H]21,79.9%
16,O=C(O)CC(C(=O)O)/C(=C\c1ccccc1)c1ccccc1 (centres undefined),108%
17,CCN(CC)CCOc1ccc(Nc2ncc3cc(-c4c(Cl)cccc4Cl)c(=O)n(CCOC)c3n2)cc1,-55.5% (active)
